The panel holds about 79,000 compounds, 15% with a hit somewhere; the sample as a whole holds those more often. No stated cut-off is given here; in the data, active means growth inhibition above about 70%; inactive means the rest.
Assays:
[1] = NCI Yeast Anticancer Drug Screen. Data for the rad50 strain (AID 155);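 further: 0% = growth of vehicle-only cultures of the same strain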; conditions: S. cerevisiae rad50 strain growth inhibition; at 50.0 µM; active compounds read high
How it was run: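 Inhibition values express reduced yeast growth in compound-treated cultures relative to vehicle-treated controls.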

[2] = NCI Yeast Anticancer Drug Screen. Data for the mec2-1 strain (AID 157); conditions: S. cerevisiae mec2-1 strain, at 50.0 µM, active compounds read high
How it was run: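 Using mec2-1 yeast: add compound, measure growth, express inhibition versus vehicle-treated cultures.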

[3] = NCI Yeast Anticancer Drug Screen. Data for the sgs1 mgt1 strain (AID 161);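 further: 0% = growth of cultures given vehicle only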; conditions: S. cerevisiae sgs1 mgt1 strain, at 50.0 µM, active compounds read high
How it was run: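 Compounds are added to genetically altered yeast, and growth is compared with cultures given vehicle alone to give percent inhibition.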

[4] = NCI Yeast Anticancer Drug Screen. Data for the cln2 rad14 strain (AID 165);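 further: 0% = growth equal to vehicle treated cultures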; conditions: S. cerevisiae cln2 rad14 strain, at 50.0 µM, active compounds read high
How it was run: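 Yeast strain cln2 rad14, bearing defects in cell cycle control and DNA repair, serves as the test system; values reflect growth inhibition compared with vehicle.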

[5] = NCI Yeast Anticancer Drug Screen. Data for the bub3 strain (AID 167); conditions: S. cerevisiae bub3 mutant strain, at 50.0 µM, active compounds read high
How it was run: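 Steps: expose the mutant yeast strain to compound; grow alongside vehicle-treated cultures; measure growth; express inhibition against the vehicle cultures.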

[6] = NCI Yeast Anticancer Drug Screen. Data for the mlh1 rad18 strain (AID 175); conditions: S. cerevisiae mlh1 rad18 strain growth inhibition; at 50.0 µM; active compounds read high
How it was run: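 Steps: expose repair-defective yeast to compound; measure growth; express inhibition against vehicle-treated controls.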

Measured: growth inhibition

CC(O)C(C)(C)[N+](=O)[O-] (stereo not given)
inactive: [1] 0.45% | [2] -1.55% | [3] -7% | [4] -4.25% | [5] 2.8% | [6] 1.75%

OCc1c(-c2ccccc2)oc(-c2ccccc2)c1CN1CCOCC1
inactive: [1] 11.9% | [2] -0.95% | [3] 6.55% | [4] -11.9% | [5] 12% | [6] 9.2%

c1ccc(CN2CCC3(N4CCOCC4)C(C2)N=NN3c2ccccc2)cc1 (stereo not given)
inactive: [1] -27.9% | [2] -9.6% | [3] 0.65% | [4] -1.05% | [5] -11.7% | [6] -14.2%

CN(C)C=S
inactive: [1] -4.6% | [2] 1.9% | [3] -9.85% | [4] -12.6% | [5] -13.1% | [6] -4%

CC[C@H]1OC(=O)[C@H](C)[C@@H](OC2CC(C)(OC)C(O)C(C)O2)[C@H](C)[C@@H](OC2OC(C)CC(N(C)C)C2OC(=O)CCC2CCCC2)[C@](C)(O)C[C@@H](C)C(=O)[C@H](C)[C@@H](O)[C@]1(C)O (stereo not given in full)
inactive: [1] 3.25% | [2] -6.95% | [3] 4.05% | [4] 0.65% | [5] 7.3% | [6] -9.55%

CCCCC(=O)CCCCCCCCC(=O)CCCC
inactive: [1] 0.7% | [2] -8.65% | [3] -19.8% | [4] -31.2% | [5] -4% | [6] -19.8%

CC1(c2ccc[n+](Cc3ccccc3)c2)OCCO1
inactive: [1] -15.7% | [2] -31.1% | [3] -12.8% | [4] -11.2% | [5] -39.6% | [6] -27.1%

O=c1[nH]cnc2nc(-c3cccc([N+](=O)[O-])c3)[nH]c12
inactive: [1] -1% | [2] 30.9% | [3] 12.9% | [4] -13.8% | [5] 5.4% | [6] 24.9%

CCCCN(CCCC)CCC(O)c1ccc(OC)c2ccccc12 (stereo not given)
inactive: [1] 44.6% | [2] 4.55% | [3] 56.2% | [4] 57.4% | [5] 16.4% | [6] 49.7%

CCOc1c(N=Nc2ccccc2Cl)c(-c2ccccc2)nn1C(N)=S
inactive: [1] 6.75% | [2] 16.9% | [3] -1.95% | [4] 6.1% | [5] -3.95% | [6] 15.6%

O=C1c2ccccc2C(=O)N1c1cccc([N+](=O)[O-])c1
inactive: [1] 0.5% | [2] 15.9% | [3] 16.4% | [4] -44.6% | [5] 26.4% | [6] 7.05%

CC(=O)OCC1OC(n2cnc(Br)c2[N+](=O)[O-])C(OC(C)=O)C1OC(C)=O (stereo not given)
inactive: [1] 30.6% | [2] 3.4% | [3] 17% | [4] 14.5% | [5] 0.65% | [6] 2.75%

CN(C)C=N[C@@H](C(=O)O)c1ccccc1
inactive: [1] -8.85% | [2] -19.1% | [3] -11.4% | [4] 8.8% | [5] -4.95% | [6] 9.8%

CCC1(C)C(=O)c2ccccc2N(C)C1=O (stereo not given)
inactive: [1] -5.55% | [2] -10.1% | [3] -9.5% | [4] -37.9% | [5] 5% | [6] -6.25%

O=C(O)c1ccccc1NC(C(=O)O)c1ccccc1 (stereo not given)
inactive: [1] -13.1% | [2] -4.25% | [3] -27.4% | [4] 9.1% | [5] -18.9% | [6] -11.7%

C/C=C\C=N\NC(=O)C(=O)N/N=C/C=C\C
inactive: [1] 0.9% | [2] -17.1% | [3] -7.55% | [4] -56.5% | [5] -8.5% | [6] -0.75%

COc1cc(NN=C(C#N)C#N)c(OC)cc1Cl
inactive: [1] 37.6% | [2] 11.2% | [3] 48% | [4] 23.1% | [5] 40.7% | [6] 34.7%

NC(CCCC(N)C(=O)c1ccccc1)C(=O)c1ccccc1 (stereo not given)
inactive: [1] -13.7% | [2] 2.35% | [3] -1.5% | [4] -15.5% | [5] -11.3% | [6] 3.35%

C=Cc1ccccc1N=NC(C(=O)OC)=P(c1ccccc1)(c1ccccc1)c1ccccc1
inactive: [1] -24.2% | [2] 20.9% | [3] -1.2% | [4] -6.75% | [5] -4.05% | [6] -10.9%

C[n+]1cccc(NC(=O)COc2ccc(Cl)c(Cl)c2)c1
inactive: [1] 15.3% | [2] 3.95% | [3] -5.4% | [4] -18% | [5] -1.75% | [6] 21.5%

Source: PubChem BioAssay (NCI)
